RORg inh: blocks mouse ROR gamma transcriptional activity. AID 2551. 5.4% of 310,000 active. P51450. Potency, µM (highest dose often 53.6 µM), actives largely listed as inhibitors. Drosophila S2 Gal4-RORgamma UAS-luciferase reporter, 20 h; note: nearly all actives have a fitted effect of over 60% in size
Target sequence (P51450 whole entry, looked up, the tested form may be a part): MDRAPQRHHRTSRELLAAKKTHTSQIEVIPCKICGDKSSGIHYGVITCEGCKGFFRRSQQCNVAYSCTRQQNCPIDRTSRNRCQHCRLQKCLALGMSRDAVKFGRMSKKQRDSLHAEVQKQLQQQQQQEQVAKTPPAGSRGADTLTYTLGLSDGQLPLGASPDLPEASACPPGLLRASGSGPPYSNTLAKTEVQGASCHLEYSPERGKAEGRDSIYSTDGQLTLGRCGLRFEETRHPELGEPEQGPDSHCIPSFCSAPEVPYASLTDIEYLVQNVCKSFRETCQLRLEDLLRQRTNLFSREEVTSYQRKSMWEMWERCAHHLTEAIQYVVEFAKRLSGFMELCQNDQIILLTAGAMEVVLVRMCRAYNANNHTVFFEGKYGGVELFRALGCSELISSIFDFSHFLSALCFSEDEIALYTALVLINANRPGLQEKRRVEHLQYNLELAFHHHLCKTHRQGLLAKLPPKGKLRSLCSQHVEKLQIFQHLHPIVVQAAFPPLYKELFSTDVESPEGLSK
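A Gal4/UAS one-hybrid system in insect cells: metallothionein-promoter Gal4–ROR gamma fusion plus Photinus luciferase reporter. Copper sulfate 700 uM final, 20 hr ambient incubation, luminescent detection after 10 min with reagent.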
TDP1 cell noCPT: qHTS for Inhibitors of human tyrosyl-DNA phosphodiesterase 1 (TDP1): qHTS in cells in absence of CPT. DT40 Tdp1-/- hTDP1 cells, no CPT, ATP luminescence, 48 h. Potency, µM (titrated, usually from 46.2 µM), actives largely listed as inhibitors. 15% of 420,000 active. AID 686978, 2013; note: nearly all actives have a fitted effect of over 55% in size
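Chicken DT40 Tdp1-/- cells complemented with human TDP1, screened without camptothecin (DMSO vehicle only), 400 cells/well. Compounds pin-transferred, cells incubated at 37 °C for at least 48 hr. Growth read as ATP-dependent luminescence (CellTiter-Glo, 30 min at RT).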
VP16 counter: counter-screen for ROR gamma inhibitors: Gal4-VP16 reporter | 3.5% of 310,000 active | Drosophila S2 Gal4-VP16 UAS-luciferase, luminescence, 20 h | AID 2546 | Potency, µM (series often up to 53.6 µM), actives largely listed as inhibitors;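 note: Gal4-VP16 expression switched on by copper sulfate through the metallothionein promoter; nearly all actives have a fitted effect of over 50% in size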
LDHA block: blocks human lactate dehydrogenase A; P00338; purified LDHA, NADH/diaphorase-resazurin fluorescence; stronger effect = lower value; activity change, % (values are at about 110 or 230 µM); 0.15% of 480,000 active; AID 1347041; in the data active = activity change below about -30%; inconclusive = mostly about -25% to -30%
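Resorufin fluorescence (ex540/em590), read at 0 and 20 min after diaphorase/resazurin addition, reports the NADH left after a 5 min room-temperature reaction of 2 nM human LDH5 with 0.06 mM NADH and 0.2 mM pyruvate.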
DT40 TDP1 CPT: growth inhibition of DT40 Tdp1-/-;hTDP1 cells with camptothecin (screen for TDP1 inhibitors); chicken DT40 Tdp1-/-;hTDP1 cells + 20 nM CPT, ATP luminescence, 48 h; 12% of 420,000 active; Potency, µM (titrated, usually from 46.2 µM), actives largely listed as inhibitors; AID 686979; note: nearly all actives have a fitted effect of over 55% in size
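Chicken DT40 Tdp1-/- cells complemented with human TDP1, 400 cells/well, exposed to compounds plus 20 nM camptothecin for at least 48 h at 37 C; viability read as ATP content by CellTiter-Glo luminescence.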
IL-1B inflam inh: inflammasome signaling inhibition, IL-1 beta readout; 4.7% of 360,000 active; THP-1 LPS/ATP IL-1B secretion, AlphaLISA, 16 h; stronger effect = lower value; activity change, % at 57.5 µM; AID 743279; in the data active = activity change below about -50%; inconclusive = mostly about -30% to -49%
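THP-1 cells pretreated 1 hr with compounds (up to 57.5 uM final), then stimulated with LPS (250 ng/mL final) plus ATP (1.25 mM final); secreted IL-1B measured by AlphaLISA after 16 hr, decreased signal indicating inhibition.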
A number is an active result; [ ] = another dose, or the depositor's remark. A selection: hits, their analogues and other compounds. The true share with any hit is near 18%. Unless noted, calls come from the whole dose curve; as a rule, active = well fitted curve in the direction sought with a large enough effect; inconclusive = small, poorly fitted or top-dose-only effect, or another doubt; inactive = no such curve, though single readings can be large; an effect the other way counts as inactive or inconclusive.

What do the screens show for `Oc1ccc(/C=N/Nc2nc(N3CCCCCC3)nc(N3CCCCCC3)n2)c(O)c1`?
RORg inh: 15.8µM; TDP1 cell noCPT: inconclusive; VP16 counter: inconclusive; LDHA block: inactive; DT40 TDP1 CPT: inconclusive; IL-1B inflam inh: -98.6

What do the screens show for `Cc1ccc2[nH]c3c(c2c1)CN(C(=O)CN1CCN(c2cccc(C)c2C)CC1)CC3`?
RORg inh: inactive; TDP1 cell noCPT: 21µM; VP16 counter: inactive; LDHA block: inactive; DT40 TDP1 CPT: 23µM; IL-1B inflam inh: inactive

Results for Cc1cc(C)nc(SCc2nnc(SCC(=O)Nc3nccs3)n2C)n1 ?
RORg inh: inactive; TDP1 cell noCPT: inactive; VP16 counter: inactive; LDHA block: inactive; DT40 TDP1 CPT: inactive; IL-1B inflam inh: inactive

Results for CCCCn1c(SCC(=O)c2ccc(O)c(O)c2)nc2ccsc2c1=O ?
RORg inh: inactive; TDP1 cell noCPT: 23.1µM; VP16 counter: inactive; LDHA block: inactive; DT40 TDP1 CPT: 14.6µM; IL-1B inflam inh: inactive

Results for COc1ccc(-c2noc(N3CCN(c4ccc(C)cc4)C(C)C3)n2)cc1OC (stereo unspecified) ?
TDP1 cell noCPT: 16µM; LDHA block: inactive; DT40 TDP1 CPT: inconclusive

What do the screens show for `CCCC/C(O)=C1\C(=O)CC(C)(C)CC1=Nc1ccccc1OC`?
RORg inh: inactive; TDP1 cell noCPT: inconclusive; VP16 counter: inactive; LDHA block: inactive; DT40 TDP1 CPT: inconclusive; IL-1B inflam inh: inactive

Results for CCn1c(SCC(=O)Nc2cc(C)c(Cl)cc2OC)nnc1-c1ccccc1 ?
LDHA block: inactive

What do the screens show for `COc1cccc(C(=O)Nc2cccc3ccccc23)c1`?
RORg inh: inactive; TDP1 cell noCPT: inconclusive; VP16 counter: inactive; LDHA block: inactive; DT40 TDP1 CPT: inconclusive; IL-1B inflam inh: inactive

Results for O=C(NNC(=O)c1ccccc1C(=O)O)c1ccc(O)cc1 ?
RORg inh: 0.316µM; TDP1 cell noCPT: inconclusive; VP16 counter: inconclusive; LDHA block: inactive; DT40 TDP1 CPT: inactive; IL-1B inflam inh: inactive

Results for Cc1cnc(NC(=O)C(C)(C)Oc2ccc(Cl)cc2Cl)s1 ?
LDHA block: inactive

How did O=C(Nc1ccc2c(c1)OCO2)c1cc(C2CCCCN2S(=O)(=O)c2cccs2)on1 (stereo unspecified) do in these assays?
TDP1 cell noCPT: 23µM; LDHA block: inactive; DT40 TDP1 CPT: inconclusive; IL-1B inflam inh: inactive

Results for COc1ccc(N(C(=O)COc2c(C)cccc2C)S(=O)(=O)c2ccc(Cl)cc2)cc1 ?
TDP1 cell noCPT: inconclusive; LDHA block: inactive; DT40 TDP1 CPT: 23µM

How did CCOC(=O)C(N)c1c(C)cc(C)cc1C (stereo unspecified) do in these assays?
LDHA block: inactive

Results for CCN(CC)C(=O)c1cccc(-c2csc(C(O)c3ccccc3)n2)c1 (stereo unspecified) ?
TDP1 cell noCPT: 23µM; LDHA block: inactive; DT40 TDP1 CPT: inconclusive; IL-1B inflam inh: inactive

How did O=C(O)CCNS(=O)(=O)c1ccc(Cl)c(C(F)(F)F)c1 do in these assays?
LDHA block: inactive

Results for COc1cccc(-c2nc3ccc(C(=O)NC(C)Cc4cccnc4)cc3o2)c1 (stereo unspecified) ?
RORg inh: inactive; TDP1 cell noCPT: inconclusive; VP16 counter: inconclusive; LDHA block: inactive; DT40 TDP1 CPT: 9.2µM; IL-1B inflam inh: inconclusive

How did COc1ccc(-n2cnc3c2NC(=O)CC3c2cccnc2)c(OC)c1 (stereo unspecified) do in these assays?
LDHA block: inactive

How did O=C1NC(=S)N(C(=O)c2ccc(F)cc2)/C1=C/c1ccccc1 do in these assays?
RORg inh: inactive; TDP1 cell noCPT: 13µM; VP16 counter: inactive; LDHA block: inactive; DT40 TDP1 CPT: 23µM; IL-1B inflam inh: inactive

What do the screens show for `CSc1ccc(/C=N/NC(=O)c2ccc(O)cc2)cc1`?
RORg inh: 0.562µM; TDP1 cell noCPT: inconclusive; VP16 counter: 2.24µM; LDHA block: inactive; DT40 TDP1 CPT: 25.9µM; IL-1B inflam inh: inactive

How did O=C(Nc1ccc(I)cc1C(F)(F)F)c1ccc(-c2ccccc2)cc1 do in these assays?
LDHA block: inactive

What do the screens show for `O=C(NC1CCCCCC1)C1CCC(Cn2cnnn2)CC1` (stereo unspecified)?
LDHA block: inactive

Results for O=C(C1CCN(S(=O)(=O)c2ccc(Cl)cc2)CC1)N1CCCC1c1ccccc1 (stereo unspecified) ?
LDHA block: inactive

Results for CCCCNC(=O)CSc1nc2ccc(N3CCOCC3)cc2c(=O)n1CCc1ccccc1 ?
RORg inh: 7.9µM; TDP1 cell noCPT: inconclusive; VP16 counter: 7.9µM; LDHA block: inactive; DT40 TDP1 CPT: inconclusive; IL-1B inflam inh: inactive

Results for COC(=O)C1=CN(Cc2ccc(C)cc2)C=C(C(=O)OC)C1c1cc(OC)c(OC)c(OC)c1 ?
RORg inh: inactive; TDP1 cell noCPT: inconclusive; VP16 counter: inactive; LDHA block: inactive; DT40 TDP1 CPT: 16.4µM; IL-1B inflam inh: inactive

Results for Cc1cccc(C(=O)N2CCC(c3nc4cc(C(F)(F)F)ccc4s3)CC2)n1 ?
LDHA block: inactive

What do the screens show for `COc1ccc(OC)c(-c2csc(NC(=O)Cn3[nH]c(=O)c4ccccc4c3=O)n2)c1`?
RORg inh: inconclusive; TDP1 cell noCPT: inconclusive; VP16 counter: inconclusive; LDHA block: inactive; DT40 TDP1 CPT: inconclusive; IL-1B inflam inh: inactive

Results for CC(C)N(C)c1ncnc2c1ncn2[C@H]1CN(Cc2ccncc2)C[C@@H](CO)O1 ?
TDP1 cell noCPT: 23µM; LDHA block: inactive; DT40 TDP1 CPT: 23µM; IL-1B inflam inh: inactive

What do the screens show for `CN(C)c1oc(-c2ccccc2Cl)nc1S(=O)(=O)c1ccccc1`?
RORg inh: inactive; TDP1 cell noCPT: 21µM; VP16 counter: inactive; LDHA block: inactive; DT40 TDP1 CPT: inconclusive; IL-1B inflam inh: inactive

Results for CCOc1ccccc1/C=C/c1onc(C)c1S(=O)(=O)N1CCC(C(=O)NC)CC1 ?
RORg inh: inconclusive; TDP1 cell noCPT: inconclusive; VP16 counter: inactive; LDHA block: inactive; DT40 TDP1 CPT: inconclusive; IL-1B inflam inh: inactive

Screening results: PubChem BioAssay, National Center for Advancing Translational Sciences (NCATS)
